In the library only some 5.2% were active in any assay of this set; here they are far more common.
A3A deaminase – inhibitors of human APOBEC3A DNA deaminase. P31941. recombinant A3A, FAM/TAMRA ssDNA deamination fluorescence. inhibition, % at 20 µM. hit rate 0.41% among 330,000;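 active = at least 40% inhibition at 20 µM here, with at most 30% in a related deaminase screen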
ALR H2O2 inh – human ALR oxidase inhibition via reduced H2O2. purified ALR, DTT oxidation, H2O2 HRP-luminol luminescence. inhibition, % (no concentration beside the values). hit rate 3.8% among 290,000. AID 485317;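 active = mean replicate inhibition above about 79%, with every replicate also reaching it, limit read from the data; inconclusive = only one of the two criteria met; inactive = mean below limit and not every replicate reaching it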
APOBEC3G inh – APOBEC3G (human) deaminase inhibition; Q9HC16; recombinant A3G, ssDNA deamination FAM/TAMRA fluorescence; inhibition, % at 20 µM; hit rate 0.28% among 330,000; AID 493012;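 active = inhibition of at least 40% at 20 µM, with no more than 30% in the related APOBEC3A deaminase screen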
PfM18AAP inh – blocks P. falciparum M18 aspartyl aminopeptidase; recombinant PfM18AAP, H-Glu-NHMec fluorogenic cleavage; hit rate 1.2% among 290,000; inhibition, % at 7.35 µM; AID 1822;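 active = inhibition above the campaign mean inhibition over all tested compounds plus 3 SD, cut at about 28% in these data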
Yeast superoxide – caloric restriction mimetics inhibiting age-related superoxide in yeast; S. cerevisiae aged cells, superoxide DHE fluorescence; stronger effect = lower value; superoxide response (% of plate mean), % at 10 µM; hit rate 0.18% among 330,000;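 active = superoxide response under a set limit, about three screen SD below normal, cut at about 65% in these data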;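 also: yeast aged for seven days with compound at 30 °C before DHE staining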
NRP1-CendR mod – modulators of CendR peptide binding to human neuropilin-1 | AID 602438 | FAM-RPARPAR peptide binding to NRP-1, fluorescence polarization | O14786 | hit rate 0.85% among 360,000 | inhibition, % at 25 µM;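 active = inhibition or corrected inhibition above about 18%, plus a signal ratio from 0.5 to 1.5, limit read from the data, passing the limit was not always enough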
Target sequence (O14786 whole entry, looked up): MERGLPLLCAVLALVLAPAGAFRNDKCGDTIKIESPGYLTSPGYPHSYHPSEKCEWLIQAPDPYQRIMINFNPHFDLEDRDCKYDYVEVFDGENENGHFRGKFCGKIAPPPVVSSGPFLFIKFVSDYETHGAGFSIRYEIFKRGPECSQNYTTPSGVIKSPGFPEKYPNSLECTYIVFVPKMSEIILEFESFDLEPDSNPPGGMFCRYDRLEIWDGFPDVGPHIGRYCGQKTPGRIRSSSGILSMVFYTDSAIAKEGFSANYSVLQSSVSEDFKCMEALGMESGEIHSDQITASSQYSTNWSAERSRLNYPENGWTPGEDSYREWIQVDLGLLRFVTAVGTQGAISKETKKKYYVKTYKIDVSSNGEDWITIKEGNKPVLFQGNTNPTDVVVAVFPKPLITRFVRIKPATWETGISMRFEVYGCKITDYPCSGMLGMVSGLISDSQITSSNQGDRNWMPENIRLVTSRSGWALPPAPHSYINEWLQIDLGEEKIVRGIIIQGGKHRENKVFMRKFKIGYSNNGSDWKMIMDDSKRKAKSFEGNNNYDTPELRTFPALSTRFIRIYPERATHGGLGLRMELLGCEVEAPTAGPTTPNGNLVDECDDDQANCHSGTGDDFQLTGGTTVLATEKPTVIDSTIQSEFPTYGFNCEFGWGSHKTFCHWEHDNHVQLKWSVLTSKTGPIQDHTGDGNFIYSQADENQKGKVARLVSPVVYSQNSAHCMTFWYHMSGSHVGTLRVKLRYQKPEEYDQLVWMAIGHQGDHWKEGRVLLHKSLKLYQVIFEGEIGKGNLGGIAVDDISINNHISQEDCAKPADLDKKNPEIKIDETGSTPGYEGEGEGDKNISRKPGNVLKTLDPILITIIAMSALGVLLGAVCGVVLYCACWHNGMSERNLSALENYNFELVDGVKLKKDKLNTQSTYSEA
Large screens that a line does not name were inactive.

O=C(NC1CC1)c1ccc(F)cc1Cl	none
N/C(=N\OC(=O)Oc1ccccc1)c1ccc(Cl)cc1	none
N#CC(C#N)=Cc1cc2ccccc2nc1N1CCCCC1	NRP1-CendR mod 32.6
CCC(CC)NC(=O)COC(=O)c1cc(Br)ccc1Cl	none
O=C(c1cc2ccccc2o1)N1CCN=C1SCc1cccnc1	ALR H2O2 inh 99
Cc1ccc(C(=O)COC(=O)c2cc(Cl)ccc2O)cc1[N+](=O)[O-]	NRP1-CendR mod 45
O=C(NNC(=O)C1C2CCC(C2)C1C(=O)O)c1cccc(Cl)c1 (stereo not drawn)	none
CCOC(=O)c1cnc(-c2ccccc2)nc1N1CCOCC1	none
O=Cc1[nH]c2ccccc2c1N(C(=O)CCl)c1ccccc1	none (no result: A3A deaminase, ALR H2O2 inh, APOBEC3G inh, Yeast superoxide)
O=C(Nc1nnc(-c2ccncc2)o1)c1ccccc1	ALR H2O2 inh 87
COc1ccc(CCNC(=O)c2ccc3c(c2)NC(=O)C(C(C)C)N3)cc1OC (stereo not drawn)	none
O=C(Cc1ccccc1F)NCC(=O)Nc1ccccc1Br	none (no result: ALR H2O2 inh)
O=C1CCCCN1CCc1c[nH]c2ccccc12	ALR H2O2 inh 87
CCCCCC[N+](C)(C)CC/C=C1/c2ccccc2Sc2ccc(Cl)cc21	none
O=C1c2ccccc2CN1C(CO)c1ccccc1 (stereo not drawn)	none (no result: ALR H2O2 inh)
c1ccc(Cn2c(CNc3nc4ccccc4n3CCN3CCCCC3)nc3ccccc32)cc1	NRP1-CendR mod 30
Cc1cc(/C=C(/C#N)c2nc3ccccc3[nH]2)c(C)n1-c1ccccc1C(=O)O	none
CC(=O)NS(=O)(=O)c1ccc(N=c2ssc3c2-c2ccc(C)cc2NC3(C)C)cc1	ALR H2O2 inh 99.6
O=C(CSc1nc2ccccc2c(=O)n1-c1ccccc1)c1cccc([N+](=O)[O-])c1	none (no result: PfM18AAP inh)
C=CCn1c(SCC(=O)Nc2ccc(F)cc2)nc2ccccc2c1=O	none
COc1ccc(C(CC(=O)Nc2cc(OC)cc(OC)c2)n2cccc2)cc1 (stereo not drawn)	none
O=C1CSC(c2cccnc2)N1c1ccccc1 (stereo not drawn)	ALR H2O2 inh 96
CC(=O)Nc1c(O)nc(SCC(=O)Nc2cccc(C)c2)[nH]c1=O	ALR H2O2 inh 98
Cc1cc(C2C(C#N)=C(N)SC(N)=C2C#N)c(C)s1	ALR H2O2 inh 99
COc1ccc(CCNC(=O)C2CCC(CNc3c(N4CCCC4)c(=O)c3=O)CC2)cc1OC (stereo not drawn)	none
CCn1c(CCc2ccccc2)n[nH]c1=S	none
CCN(C(=O)c1sc(N)c(C#N)c1C)C1CCCCC1	ALR H2O2 inh 96
CCOc1ccc(NC(=O)CCN2CCN(S(=O)(=O)c3ccc(F)cc3)CC2)cc1	none
Nc1nc2c(ncn2[C@@H]2O[C@H](CNCc3cnc(N4CCOCC4)nc3)[C@@H](O)[C@H]2O)c(=O)[nH]1	none (no result: A3A deaminase, ALR H2O2 inh, APOBEC3G inh, PfM18AAP inh, Yeast superoxide)
COc1ccc(C(CNc2ccc(S(=O)(=O)N3CCCC3)cc2[N+](=O)[O-])N2CCCC2)cc1 (stereo not drawn)	NRP1-CendR mod 26
COc1ccc(NC(=O)c2noc3c2CCC3)cc1	none
COc1cc(NC(=O)CSc2nc(=O)n(CCN3CCOCC3)c3c2CCC3)cc(OC)c1	ALR H2O2 inh 97 (no result: PfM18AAP inh)
NNC(=O)c1csc(-c2ccc(C(F)(F)F)cc2Cl)n1	ALR H2O2 inh 93
CN(C)c1ccc(/C=N/NC(=O)C[n+]2ccccc2)cc1	ALR H2O2 inh 99 (no result: PfM18AAP inh)
O=C(CSc1ccccn1)Nc1ccc(N2CCOCC2)cc1	none
CC(=O)Nc1c(O)nc(SCC(=O)Nc2sc3c(c2C#N)CCCCCC3)[nH]c1=O	ALR H2O2 inh 98
COc1cccc(C(=O)C[n+]2ccccc2/C=N/O)c1	none
CC1CCc2cc(F)ccc2N1C(=O)CCC(=O)O (stereo not drawn)	NRP1-CendR mod 24.7
COc1ccc(/C=C/C(=O)c2ccc(OC)cc2OC)cc1	ALR H2O2 inh 94
CCOC(=O)N1CCN(C(=O)CCN2C(=O)/C(=C\c3ccc(OC)c(OC)c3)SC2=S)CC1	none (no result: A3A deaminase, ALR H2O2 inh, APOBEC3G inh, PfM18AAP inh, Yeast superoxide)
Cc1n[nH]c(=O)c2c(NC(=O)CSc3nn(-c4ccc(F)cc4)c(=S)s3)oc(C)c12	ALR H2O2 inh 99.2 (no result: PfM18AAP inh)
